The list is not random: actives were taken first. Their share in the collection is about 3.5%.
FBW7 activator – FBW7 E3 ligase activators, primary screen, biochemical, AlphaScreen, human. normalized activity (activation), % at 26.1 µM. F-box/WD repeat-containing protein 7 (Homo sapiens), Q969H0. AlphaScreen FBW7–phospho-cyclin E peptide binding, activator screen. 650,000 tested, 0.13% active. AID 1259310, 2017; in the data active means normalized activity above about 1.9%;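 further: purified mutant Fbw7 with reduced substrate affinity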
TEAD-YAP inh – TEAD-YAP interaction inhibition, primary screen, TEAD-YAP interaction inhibitor project, luminescence, HEK-TIYL cells | 640,000 tested, 1.4% active | AID 1259422, 2018 | TEAD-Gal4/YAP UAS-luciferase luminescence | inhibition, % at 9.12 µM; in the data active means inhibition above about 32%;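 further: 0% = median of test compound wells and 100% = reference inhibitor wells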
GPR151 ag – activators of human GPR151, primary screen, cell-based, PathHunter beta-arrestin, luminescence; 650,000 tested, 1% active; AID 1508602, 2020; PathHunter beta-arrestin GPR151 cells; activation, % at 11.2 µM; in the data active means activation above about 4.9%;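 further: 0% = median of compound wells and 100% = cells with positive control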
MITF primary – MITF inhibitors, primary screen, biochemical, AlphaScreen, human | Microphthalmia-associated transcription factor (Homo sapiens), O75030 | AlphaScreen MITF homodimerization, bead proximity signal | inhibition, % at 2.6 µM | 650,000 tested, 0.91% active; in the data active means inhibition above about 50%;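 further: 0% = vehicle wells with protein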
Target sequence (O75030 whole entry, looked up): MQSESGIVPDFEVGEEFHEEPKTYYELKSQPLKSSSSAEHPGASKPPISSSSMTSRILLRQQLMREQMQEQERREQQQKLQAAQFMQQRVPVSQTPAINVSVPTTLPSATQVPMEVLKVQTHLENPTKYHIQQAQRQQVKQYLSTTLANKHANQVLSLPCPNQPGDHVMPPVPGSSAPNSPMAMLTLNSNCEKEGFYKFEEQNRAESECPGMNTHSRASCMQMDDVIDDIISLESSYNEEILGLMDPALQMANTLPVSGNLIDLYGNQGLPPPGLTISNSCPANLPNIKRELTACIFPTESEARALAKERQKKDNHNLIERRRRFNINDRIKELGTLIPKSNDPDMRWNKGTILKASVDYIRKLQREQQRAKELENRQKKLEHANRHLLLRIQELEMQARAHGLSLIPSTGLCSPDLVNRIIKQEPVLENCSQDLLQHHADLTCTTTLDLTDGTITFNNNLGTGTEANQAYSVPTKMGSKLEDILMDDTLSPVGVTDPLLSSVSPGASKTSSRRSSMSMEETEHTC
The depositor's hits bear a star; . = no result given.

SMILES	FBW7 activator	TEAD-YAP inh	GPR151 ag	MITF primary
Cc1ccc(N2C(=O)C(Cl)=C(Nc3cc(Cl)ccc3O)C2=O)cc1	0	41*	-2	13
CCOC(=O)C1=C(C)NC(C)=C(C(=O)OCC)C1c1ccc([N+](=O)[O-])cc1	0	7	0	12
O=C(Nc1ccc(N2CCOCC2)cc1)c1cc([N+](=O)[O-])ccc1Br	0	43*	-1	-8
O=C(NCCCn1ccnc1)c1ccc(OC2CCN(C(=O)C3CC3)CC2)cc1	0	10	1	6
CC1=C(C)/C(=N\S(=O)(=O)c2ccc(C)cc2)C=C(N(C)C)C1=O	0	4	0	84*
Cc1nc2cc(NCc3nc4ccccc4n3C)ccc2n1C	1	81*	-11	9
COc1ccc(-c2nc(NCCc3ccc(O)cc3)c3ncn(C(C)C)c3n2)cc1	0	61*	-1	18
Cc1ccc(S(=O)(=O)NCc2ccncc2)cc1	0	41*	0	1
COc1ccc(C2(CC(=O)N3CCCC(O)C3)CC(=O)N(CCC(C)C)C2=O)cc1 (centres undefined)	0	5	-1	3
O=C(N/N=C\c1ccc([N+](=O)[O-])s1)c1cncc(Br)c1	0	65*	-1	10
O=C(Cc1ccc(F)cc1)Nc1cc(-n2ccnc2-c2ccccc2)ccn1	0	39*	-1	-6
Cc1ccc(OCCN2CCOCC2)c(Cl)c1	0	-4	2	-7
CCOC(=O)C1(CC2CCCCO2)CCN(C(=O)CSc2ccncc2)CC1 (centres undefined)	0	-2	0	-2
Cc1cc(Nc2ccc(Br)cc2)nc(-n2nc(C)cc2C)n1	1	64*	0	4
COC(=O)c1cccc(NC(=O)COc2ccc(C(C)C)c(C)c2)c1	1	-7	0	17
O=C1NC(=O)N(c2ccccc2)C(=O)/C1=C\c1ccc(I)o1	0	-3	1	74*
Cc1cc2nc(-c3ccc(N)cc3)oc2cc1C	0	83*	-8	1
N#Cc1ccccc1NC(=O)CSc1nnc(Nc2ccccc2F)s1	0	-6	-8	11
CC1CC(C)CN(c2ncnc(N)c2[N+](=O)[O-])C1 (centres undefined)	0	62*	2	12
COc1cccc(/C=C2N=C(/C=C/c3ccc(Cl)cc3Cl)OC\2=O)c1	0	-14	1	-1
Cc1cc(CN2C(=O)c3ccccc3C2=O)cc(C(=O)O)c1O	0	1	1	3
CCNc1cc(C)nc(Nc2ccc(NC(=O)c3cc(OC)c(OC)c(OC)c3)cc2)n1	0	77*	-1	12
O=C(CSc1nnc2c(n1)[nH]c1ccccc12)Nc1ccccc1F	0	-19	-1	0
N#Cc1ccc(COC(=O)C2=NNC(=O)CC2)cc1	0	-7	-1	9
O=C(COc1ccccc1)Nc1cc([N+](=O)[O-])ccc1O	0	56*	-8	3
SMILES	FBW7 activator	TEAD-YAP inh	GPR151 ag	MITF primary
Oc1c(C(Nc2nccs2)c2ccccc2)ccc2cccnc12 (centres undefined)	-1	70*	0	24
CC(C)c1ccc(OCC(=O)Nc2nccs2)cc1	0	81*	-3	8
NC1=NC2(CCCCCC2)n2c(nc3ccccc32)N1	0	78*	-1	4
C[C@@H](c1ccccc1)N1C(=O)[C@H]2[C@H]3[C@H](O)[C@H](O)CC(=O)[C@@H]3CC[C@H]2C1=O	0	.	-1	15
COc1ccc(CCNC(=O)CSc2nc3ccc(Br)cc3c3nc4ccccc4n23)cc1OC	1.9*	-13	-2	6
COc1cc(NC(=O)c2cccc(N3CCN(c4ccccn4)CC3)n2)cc(OC)c1OC	0	42*	-2	-11
O=C1c2ccccc2C(=O)c2c1oc1c3c(ccc21)OCN(C1CCS(=O)(=O)C1)C3 (centres undefined)	0	4	-5	-13
Cc1nc(NC(=O)COc2ccc(Cl)cc2Cl)sc1C	0	74*	-7	7
CCOc1ccc(S(=O)(=O)NCc2ccncc2)cc1C	0	55*	0	-2
O=C1c2cc([N+](=O)[O-])cc3cc([N+](=O)[O-])cc(c23)C(=O)N1c1ccc(Cl)cc1	0	5	0	6
CCC(=O)Nc1cc(-c2nc3cc(C(C)C)ccc3o2)ccc1Cl	0	46*	0	-3

Source: PubChem
